What was measured:
[1] = biological target: T1, Casein kinase II (Homo sapiens) (UniProt P67870+P68400+P19784); details: at 1 µM
[2] = biological target: T1, Casein kinase II (Homo sapiens); details: at 10 µM
[3] = biological target: Casein kinase II subunit alpha' (Homo sapiens) (UniProt P19784); details: at 10 µM
[4] = biological target: Dual specificity protein kinase CLK2 (Homo sapiens) (UniProt P49760); details: at 1 µM
[5] = biological target: Dual specificity protein kinase CLK2 (Homo sapiens) (UniProt P49760); details: at 10 µM
[6] = biological target: Dual specificity protein kinase CLK3 (Homo sapiens) (UniProt P49761); details: at 1 µM
Dual specificity protein kinase CLK3 (Homo sapiens), sequence (P49761 whole entry, looked up): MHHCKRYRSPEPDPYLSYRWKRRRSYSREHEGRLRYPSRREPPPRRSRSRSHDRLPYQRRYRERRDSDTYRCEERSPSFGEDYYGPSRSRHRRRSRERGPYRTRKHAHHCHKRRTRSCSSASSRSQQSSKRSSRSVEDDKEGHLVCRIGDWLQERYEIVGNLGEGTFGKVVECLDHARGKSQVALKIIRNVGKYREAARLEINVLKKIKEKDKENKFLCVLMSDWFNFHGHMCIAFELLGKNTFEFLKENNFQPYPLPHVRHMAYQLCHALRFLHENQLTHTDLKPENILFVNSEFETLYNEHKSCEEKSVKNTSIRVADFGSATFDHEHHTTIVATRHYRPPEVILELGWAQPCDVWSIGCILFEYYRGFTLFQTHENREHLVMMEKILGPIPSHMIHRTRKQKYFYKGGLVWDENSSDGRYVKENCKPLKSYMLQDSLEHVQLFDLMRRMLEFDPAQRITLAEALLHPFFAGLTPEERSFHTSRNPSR

[7] = biological target: Dual specificity protein kinase CLK3 (Homo sapiens) (UniProt P49761); details: at 10 µM
[8] = biological target: Tyrosine-protein kinase CSK (Homo sapiens) (UniProt P41240); details: at 1 µM
Tyrosine-protein kinase CSK (Homo sapiens), sequence (P41240 2-450 limits assumed): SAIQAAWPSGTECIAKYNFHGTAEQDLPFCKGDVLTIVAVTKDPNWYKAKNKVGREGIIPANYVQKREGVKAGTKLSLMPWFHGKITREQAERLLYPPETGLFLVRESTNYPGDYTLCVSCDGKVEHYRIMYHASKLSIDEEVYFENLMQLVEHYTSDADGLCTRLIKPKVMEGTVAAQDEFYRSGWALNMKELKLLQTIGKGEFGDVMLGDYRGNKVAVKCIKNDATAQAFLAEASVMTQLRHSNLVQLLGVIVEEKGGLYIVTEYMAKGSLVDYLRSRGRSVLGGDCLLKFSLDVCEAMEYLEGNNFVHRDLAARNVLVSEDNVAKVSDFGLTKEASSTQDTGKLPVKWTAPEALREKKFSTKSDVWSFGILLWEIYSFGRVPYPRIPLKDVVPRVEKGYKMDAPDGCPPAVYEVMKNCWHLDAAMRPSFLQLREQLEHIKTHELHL

[9] = biological target: Tyrosine-protein kinase CSK (Homo sapiens) (UniProt P41240); details: at 10 µM
[10] = biological target: Casein kinase II subunit alpha' (Homo sapiens) (UniProt P19784); details: at 1 µM

Dual specificity protein kinase CLK2 (Homo sapiens), sequence (P49760 whole entry, looked up): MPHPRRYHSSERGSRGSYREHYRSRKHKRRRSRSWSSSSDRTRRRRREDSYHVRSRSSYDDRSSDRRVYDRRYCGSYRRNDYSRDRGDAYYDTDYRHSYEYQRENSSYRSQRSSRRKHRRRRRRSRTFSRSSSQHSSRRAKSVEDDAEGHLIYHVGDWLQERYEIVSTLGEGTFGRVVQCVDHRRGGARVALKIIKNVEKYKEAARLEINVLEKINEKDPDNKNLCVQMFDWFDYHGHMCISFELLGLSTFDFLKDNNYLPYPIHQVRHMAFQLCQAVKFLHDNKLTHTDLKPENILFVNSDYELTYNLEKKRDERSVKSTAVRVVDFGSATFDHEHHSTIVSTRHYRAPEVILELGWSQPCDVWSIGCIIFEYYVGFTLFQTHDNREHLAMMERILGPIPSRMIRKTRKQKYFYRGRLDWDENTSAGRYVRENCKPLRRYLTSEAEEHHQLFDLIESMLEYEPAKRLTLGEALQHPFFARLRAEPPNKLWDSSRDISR
Casein kinase II subunit alpha' (Homo sapiens), sequence (P19784 whole entry, looked up): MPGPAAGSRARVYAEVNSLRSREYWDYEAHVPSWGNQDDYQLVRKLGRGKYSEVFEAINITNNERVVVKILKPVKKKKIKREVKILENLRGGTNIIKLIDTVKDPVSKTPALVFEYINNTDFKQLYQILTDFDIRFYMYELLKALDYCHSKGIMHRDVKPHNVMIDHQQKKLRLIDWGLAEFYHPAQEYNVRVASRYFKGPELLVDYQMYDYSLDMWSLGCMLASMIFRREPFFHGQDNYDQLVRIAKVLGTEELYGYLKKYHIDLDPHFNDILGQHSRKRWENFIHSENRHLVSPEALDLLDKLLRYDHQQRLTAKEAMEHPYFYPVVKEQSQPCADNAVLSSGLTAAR
T1 sequence (P19784 whole entry, looked up): as above
T1 sequence (P67870 whole entry, looked up): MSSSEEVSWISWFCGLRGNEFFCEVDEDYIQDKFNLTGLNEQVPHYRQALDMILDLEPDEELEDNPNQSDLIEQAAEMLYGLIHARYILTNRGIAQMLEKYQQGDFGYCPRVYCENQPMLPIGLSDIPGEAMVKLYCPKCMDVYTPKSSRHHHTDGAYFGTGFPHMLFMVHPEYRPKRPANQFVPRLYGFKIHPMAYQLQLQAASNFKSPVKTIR
T1 sequence (P68400 whole entry, looked up): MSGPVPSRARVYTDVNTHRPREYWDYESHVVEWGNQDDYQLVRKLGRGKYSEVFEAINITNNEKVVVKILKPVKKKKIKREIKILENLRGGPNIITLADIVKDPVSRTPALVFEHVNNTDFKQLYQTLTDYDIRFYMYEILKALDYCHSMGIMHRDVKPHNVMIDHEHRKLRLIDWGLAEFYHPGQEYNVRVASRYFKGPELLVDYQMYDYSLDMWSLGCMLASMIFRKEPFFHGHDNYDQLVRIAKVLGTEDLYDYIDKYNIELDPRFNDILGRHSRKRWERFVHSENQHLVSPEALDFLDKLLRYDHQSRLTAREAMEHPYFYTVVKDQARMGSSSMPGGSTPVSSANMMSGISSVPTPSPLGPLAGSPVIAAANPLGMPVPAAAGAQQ

Structure (SMILES)	residual activity [1] [%]	residual activity [2] [%]	residual activity [3] [%]	residual activity [4] [%]	residual activity [5] [%]	residual activity [6] [%]	residual activity [7] [%]	residual activity [8] [%]	residual activity [9] [%]	residual activity [10] [%]
CN(C)CCCn1cc(C2=C(c3c[nH]c4ccccc34)C(=O)NC2=O)c2ccccc21	107	101	104	14	2	66	21	122	100	–
O=C1Nc2ccc(Br)cc2/C1=C\c1cc2c([nH]1)CCCC2	77	117	–	106	101	–	53	118	102	120
c1ccc2c(-c3ccncc3)c[nH]c2c1	78	95	90	112	85	87	108	–	–	–
N#Cc1cnc2cnc(NCc3cccnc3)cc2c1Nc1ccc(F)c(Cl)c1	–	–	100	–	–	84	51	93	75	–
C[C@@H](N)[C@H]1CC[C@H](C(=O)Nc2ccncc2)CC1	–	87	–	97	66	99	90	106	93	93
CC#CC(=O)Nc1cc2c(Nc3ccc(F)c(Cl)c3)ncnc2cn1	78	114	86	103	88	83	125	103	99	120
Cc1cc2ncc(-c3ccccc3)nc2cc1C	–	–	–	–	98	98	96	–	–	–
CC(=O)c1ccc(N2CCOCC2)cc1O	81	108	93	–	101	–	91	–	–	–
O=C1NC(=O)c2cc(Nc3ccc(F)cc3)c(Nc3ccc(F)cc3)cc21	90	110	96	100	40	79	129	98	93	125
CC(C)n1cnc2c(NCc3ccccc3)nc(NCCCO)nc21	102	94	108	53	14	88	67	104	100	110
O=C1NC(=O)c2c1c1c3ccccc3[nH]c1c1[nH]c3cc(Br)ccc3c21	104	94	86	98	87	82	81	96	84	96
NC(=O)c1ccc2[nH]c(-c3ccc(Oc4ccc(Cl)cc4)cc3)nc2c1	100	92	102	101	104	89	82	105	102	92
CCN(CC)CCCCN1c2ccccc2Oc2ccc(Cl)cc21	104	103	101	117	127	89	92	113	102	137
c1ccc(-c2n[nH]cc2-c2ccnc3ccccc23)nc1	104	105	–	–	86	86	132	–	–	–
O=[N+]([O-])c1ccc(-c2nc(-c3ccc(F)cc3)c(-c3ccncc3)[nH]2)cc1	100	108	114	122	107	89	87	108	105	114
O=C(Nc1cccc(Nc2cc(Nc3cccc(C(F)(F)F)c3)ncn2)c1)C1CC1	107	104	103	99	101	89	32	114	96	114
O=C1NC(=O)/C(=C\c2ccc3nccnc3c2)S1	-13	-12	-5	43	6	19	-1	102	99	-12
COc1ccc(S(=O)(=O)N(CCO)c2ccccc2CN(C)C/C=C/c2ccc(Cl)cc2)cc1	89	94	95	127	102	89	86	115	84	106
Cc1nc(-c2ccccc2)c(-c2ccncc2)o1	103	98	92	114	96	82	84	108	104	102
COc1cc2ncnc(Nc3ccc(Oc4ccccc4)cc3)c2cc1OC	93	100	108	108	106	82	99	12	3	114
CCN(CC)C(=O)c1ccc(Nc2nc(OCC3CCCCC3)c3nc[nH]c3n2)cc1	–	–	75	25	6	65	20	–	44	101
COc1cc2ncc(-c3ccccc3)nc2cc1OC	–	–	–	–	–	92	81	–	94	–
Nc1cccc(-c2cc3c(Oc4cccc(O)c4)ncnc3[nH]2)c1	101	105	–	93	50	75	63	79	21	–
N#CC(C#N)=C(N)/C(C#N)=C/c1ccc(O)cc1	91	85	86	–	–	87	126	–	–	120
Cc1cncc2cccc(S(=O)(=O)N3CCCN(C(=O)CN)C[C@H]3C)c12	–	–	98	–	–	76	98	–	–	128
N#C/C(=C(\N)Sc1ccc(N)cc1)c1ccccc1C(F)(F)F	96	99	104	97	94	95	92	106	87	108
Nc1nc(Nc2ccc(S(N)(=O)=O)cc2)nn1C(=S)Nc1c(F)cccc1F	100	85	62	-2	2	-4	-5	–	99	95
Ic1cccc(CSc2nnc(-c3ccncc3)o2)c1	87	87	97	12	13	65	45	104	94	101
